Compounds with a hit are over-represented: about 2.3% of the library has one in this group of screens.
M1 PAM – human M1 muscarinic receptor positive allosteric modulators, primary screen, CHO-K1 cells, Fluo-8 calcium fluorescence, 1536-well | hit rate 0.088% among 360,000 | CHO-K1 hM1, ACh EC20; 0% = ACh EC20, 100% = maximal ACh | activation, % at 3 µM; in the data active = activation above about 19%, passing the limit was not always enough
Target sequence (P11229 whole entry, looked up): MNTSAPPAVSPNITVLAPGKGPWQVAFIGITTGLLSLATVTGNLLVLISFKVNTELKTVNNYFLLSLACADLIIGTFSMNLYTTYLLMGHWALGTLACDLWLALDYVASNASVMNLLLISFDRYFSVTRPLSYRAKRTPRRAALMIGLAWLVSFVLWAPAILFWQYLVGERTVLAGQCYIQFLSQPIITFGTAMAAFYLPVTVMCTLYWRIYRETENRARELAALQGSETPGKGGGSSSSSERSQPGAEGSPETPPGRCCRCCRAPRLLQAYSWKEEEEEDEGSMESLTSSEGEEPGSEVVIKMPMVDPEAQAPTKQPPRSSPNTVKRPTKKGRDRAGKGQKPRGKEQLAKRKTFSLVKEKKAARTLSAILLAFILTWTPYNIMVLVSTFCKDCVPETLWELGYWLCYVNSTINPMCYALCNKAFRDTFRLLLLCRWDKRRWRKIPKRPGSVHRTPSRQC
M1 ag parental – counter-screen for M1 agonists: effect in parental CHO-K1 cells; hit rate 0.48% among 360,000; activation, % at 3 µM; Fluo-8 calcium fluorescence; scaled to maximal ATP response, vehicle zero; in the data active = activation above about 15%;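 note: untransfected CHO-K1 host cells lacking M1 receptor as counterscreen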
CHRM1 agonist – human M1 muscarinic receptor agonists, primary screen, Fluo-8 calcium fluorescence, CHO-K1 cells, HTS. Muscarinic acetylcholine receptor M1 (Homo sapiens), P11229. CHO-K1 hM1, agonist mode; 0% DMSO, 100% acetylcholine EC100. activation, % at 3 µM. hit rate 0.33% among 360,000. AID 588814, 2011;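 active = activation above the run's mean compound activation plus 3 SD, cut at about 16% in these data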;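 note: peak over basal fluorescence ratio within a 140 s kinetic read after compound addition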
CHO-K1 Ca antag – nonselective inhibitor or artifact in parental CHO-K1 cells. ATP-induced calcium, Fluo-8 fluorescence. inhibition, % at 3 µM. hit rate 0.6% among 360,000;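 active = inhibition above a per-plate cutoff, the plate's mean sample inhibition plus 3 SD, cut at about 24% in these data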;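 note: 0% = DMSO plus EC80 ATP and 100% = DMSO alone without ATP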
CHO-K1 Ca PAM – nonselective calcium activators in parental CHO-K1 cells, primary screen, counter-screen for M1 PAM project, cell-based, Fluo-8 calcium fluorescence, full deck, 1536-well; ATP EC20; 0% at ATP EC20, 100% at ATP max; activation, % at 3 µM; hit rate 0.02% among 360,000; AID 602247, 2012;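 active = activation above the run cutoff, the mean activation of all test compounds plus 3 SD, cut at about 40% in these data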;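 note: peak over basal fluorescence ratio in a 140 s read after ATP addition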
M1 antag – human M1 muscarinic receptor antagonists, primary screen, CHO-K1 cells, Fluo-8 calcium fluorescence, 1536-well; inhibition, % at 3 µM; CHO-K1 hM1, ACh EC80 antagonist; hit rate 1.3% among 360,000; Muscarinic acetylcholine receptor M1 (Homo sapiens), P11229;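 active = percent inhibition above its own plate's cutoff, namely the mean of that plate's compound wells plus 3 SD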;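 note: peak over basal fluorescence ratio during 140 s after agonist addition; 0% = ACh EC80 plus DMSO and 100% = DMSO alone without agonist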
The depositor's hits bear a star; . = no result given.

SMILES	M1 PAM	M1 ag parental	CHRM1 agonist	CHO-K1 Ca antag	CHO-K1 Ca PAM	M1 antag
CC(Oc1ccc(F)cc1)C(=O)Nc1ccc(S(=O)(=O)NC2=NCCCCC2)cc1 (stereo unspecified)	3	5	24*	2	-11	-4
CCCCCCCCCCOC(=O)Cn1c(COc2ccccc2OC)[n+](C)c2ccccc21	-29	17*	21*	29*	0	69*
COc1c(Br)cc(Br)cc1/C=N/NC(=O)c1ccncc1	4	15*	-5	1	3	-3
CCC(c1nnnn1Cc1ccccc1)N1CCN(c2ccc(OC)cc2)CC1 (stereo unspecified)	-2	0	-10	-9	6	0
CC1(C(=O)Nc2ccc3c(c2)OCO3)CCN1C(=O)Cc1ccc(-c2ccccc2)cc1 (stereo unspecified)	-17	10	7	8	16	38*
Nc1cccc2c1C(=O)N(C(=O)c1ccc(Cl)c(S(=O)(=O)N3CCCCCC3)c1)C2=O	2	0	-3	-3	10	-24
Clc1ccccc1OCCNc1nc(NCC2CC2)nc2ccsc12	-18	9	-1	7	10	31
O=C(Nc1cccc(C(=O)N2CCCC2)c1)C1CCCCC1	6	0	-3	0	10	-6
Cc1cccc(NC(=O)C2CCCN2/C=C/C(=O)C(F)(F)F)c1C (stereo unspecified)	8	5	-7	-3	22	-3
NC(CSC(c1ccccc1)(c1ccccc1)c1ccccc1)C(=O)O (stereo unspecified)	-25	0	-8	-11	18	40*
C#CCN(C[C@@H]1[C@@H](OC(=O)Nc2cccs2)[C@@H](OC(=O)Nc2cccs2)Cn2c(=O)n(CCCCCC)c(=O)n21)S(=O)(=O)c1ccc(C)cc1	3	0	-1	-12	9	-12
OC(CC#CCN1CCOCC1)(c1ccccc1)c1ccccc1	5	0	-9	-2	5	-10
c1cnc(N2CC[N+]3(CCCC3)CC2)nc1	-23	0	-6	-3	13	33*
CCOC(=O)N1CCN(c2ccnc3cc(Cl)ccc23)CC1	-38	4	-12	-12	-4	91*
CCOC(=O)c1oc2ccc(Br)cc2c1COC(=O)C1=COCCO1	-25	0	-7	-12	-14	57*
O=S(=O)(NC1CCN(Cc2ccccc2)CC1)c1ccc2ccccc2c1	-9	4	-6	-12	18	5
Cc1ccc(OCC(=O)NNC(=S)NC(=O)C2CCCCC2)c(C)c1	-1	6	20*	-8	-14	2
O=C(Nc1cccc(Cl)c1)Nc1cccc(Cl)c1	-7	13	5	21	6	15
O=C1C(CCc2ccccc2)ON=C(c2cnccn2)N1Cc1ccc(F)cc1 (stereo unspecified)	-4	2	-5	-1	10	-2
CCCN1CCc2c(sc(NC(=O)C3CCN(S(=O)(=O)c4cccs4)CC3)c2C(N)=O)C1	-23	0	-7	29*	-37	53*
CN(CCc1ccccc1)C(c1ccnc2ccccc12)c1nnnn1-c1ccc2c(c1)OCCO2 (stereo unspecified)	.	0	.	26*	-7	.
CC1(C(=O)NS(=O)(=O)C2CC2)CCCN(C(=O)Cc2ccc(F)cc2)C1 (stereo unspecified)	-5	0	0	-3	-3	3
CCC(c1nnnn1-c1ccc2c(c1)OCCO2)N1CCN(C)CC1 (stereo unspecified)	.	0	.	3	-15	.
Cc1cc(C)c(S(=O)(=O)NC2CCN(Cc3ccccc3)CC2)c(C)c1	2	1	-5	-10	13	-3
CCN1CCN(CCc2nc3cc(NC(=O)COc4ccc(Cl)cc4)ccc3n2C)CC1	5	2	-7	-15	16	-10
SMILES	M1 PAM	M1 ag parental	CHRM1 agonist	CHO-K1 Ca antag	CHO-K1 Ca PAM	M1 antag
CC(=O)Nc1ccc2c(c1)Cc1cc(N3C(=O)C=CC3=O)ccc1-2	-3	0	-7	10	-12	8
COC(=O)[C@H](CC(C)C)NC(=O)CC[C@H]1O[C@@H](n2cc(C)c(=O)[nH]c2=O)C[C@@H]1O	2	0	-3	-4	2	-22
CCOC(=O)C1CCCN(C(=O)c2cccc(NC(=O)C(CC)CC)c2)C1 (stereo unspecified)	6	0	-2	24*	-19	-2
CN(C)CCCNC(=O)N1c2ccccc2C=Cc2ccccc21	-29	1	-9	-10	10	97*
Cc1cc(/C=N/n2cnnc2)c(C)n1-c1ccc(OCc2ccc(F)cc2)cc1	-22	9	-3	4	2	46*
O=C1NC[C@H](Cc2ccccc2)N(C[C@@H]2CCCN2C[C@H](Cc2ccc(O)cc2)N2C[C@H](Cc3ccccc3)N(CC3CCCCCC3)C(=O)C2=O)C1=O	.	0	.	-20	15	.
COc1ccccc1N1CCN(/N=C\c2sccc2C)CC1	4	20*	-3	3	11	5
CCOC(=O)c1c(C)nc2sc(C(=O)Nc3ccc(C(C)=O)cc3)c(N)c2c1-c1ccc(OC)cc1	-9	2	-2	8	-3	38*
CCOC(=O)N1CCN(C(=O)CSCC(=O)Nc2nc(-c3ccc(-c4ccccc4)cc3)cs2)CC1	-19	8	4	7	8	48*
Cc1cccc(NC(=O)C(=O)NCC2CCCN2S(=O)(=O)c2cccs2)c1 (stereo unspecified)	-3	6	-3	-9	11	-5
O=C(c1cn(-c2ccccc2)nc1-c1ccc(F)cc1)N1CCOCC1	10	1	-2	2	-16	-9
Clc1ccc(SCCCN2CCCCC2)cc1	-17	1	-6	-11	0	33*
Cc1cc(OCC(=O)Nc2ccncc2)cc(C)c1Br	-11	10	10	25*	-5	7

Compound activity (PubChem)
